Measured values: PubChem BioAssay AID1159580 (chemical genetic matrix, 2015)
The whole screen tested about 5,500 compounds, of which about 2,000 (36%) were called active. Another 18% or so got no clear call; they are omitted. Rule as the data show it: active = normalized growth mostly below about 0.91 (no sharp cut-off); inconclusive = no clear call, values can overlap the other calls; inactive = mostly above about 0.92. The list shows a part of the results.

Test: chemical genetic growth profiling, strain panel (AID 1159580);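 also: tested at 20 µM; growth read once vehicle control cultures reached saturation at 30 °C; 1 = growth at the plate median or of vehicle wells; lower values mean less growth of the strain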
Conditions: S. cerevisiae deletion strains, growth OD

Measured: normalized growth

CC12CCC3C(CCC4(O)CC(O)CCC34/C=N/NC(N)=O)C1(O)CCC2C1=CC(=O)OC1 (stereo not given)
inactive: locus YBR021W, strain FUR4, hits give low values 1.05 | locus YBR229C, strain ROT2, hits give low values 1.02 | locus YCL029C, strain bik1, hits give low values 0.999 | locus YDL035C, strain GPR1, hits give low values 1.05 | locus YDL074C, strain BRE1, hits give low values 1.05 | locus YDL101C, strain DUN1, hits give low values 1.01 | locus YDL185W, strain tfp1, hits give low values 0.998 | locus YDL192W, strain arf1, hits give low values 1.01 | locus YDR101C, strain arx1, hits give low values 1.01 | locus YDR162C, strain NBP2, hits give low values 1.02 | locus YDR318W, strain mcm21, hits give low values 0.985 | locus YDR388W, hits give low values 0.985 | locus YDR502C, strain sam2, hits give low values 0.974 | locus YER110C, hits give low values 0.963 | locus YER155C, strain BEM2, hits give low values 1 | locus YER167W, strain BCK2, hits give low values 1.02 | locus YGL078C, strain dbp3, hits give low values 0.983 | locus YGL086W, strain mad1, hits give low values 0.991 | locus YGL248W, strain PDE1, hits give low values 1 | locus YGR078C, strain PAC10, hits give low values 0.991 | locus YGR135W, strain pre9, hits give low values 0.957 | locus YGR252W, strain gcn5, hits give low values 0.98 | locus YHR030C, strain SLT2, hits give low values 1.01 | locus YHR079C, strain IRE1 (second series), hits give low values 0.988 | locus YHR094C, strain hxt1, hits give low values 0.979 | locus YHR129C, strain ARP1, hits give low values 1.01 | locus YHR200W, strain rpn10, hits give low values 0.994 | locus YIL066C, strain RNR3, hits give low values 1.04 | locus YIL073C, strain SPO22, hits give low values 1.01 | locus YIL125W, strain kgd1, hits give low values 0.992 | locus YIR030C, strain dcg1, hits give low values 0.994 | locus YJL095W, strain BCK1, hits give low values 1 | locus YJL134W, strain LCB3, hits give low values 1.01 | locus YJL168C, strain set2, hits give low values 0.991 | locus YJL187C, strain SWE1 (second series), hits give low values 0.999 | locus YKL009W, strain mrt4, hits give low values 1.03 | locus YKL068W, hits give low values 0.987 | locus YKL085W, strain MDH1 (second series), hits give low values 0.994 | locus YKL085W, strain MDH1, hits give low values 0.994 | locus YKR001C, strain vps1, hits give low values 0.996 | locus YLR039C, strain RIC1, hits give low values 1.06 | locus YLR058C, strain SHM2, hits give low values 1.02 | locus YLR102C, strain apc9, hits give low values 0.985 | locus YLR262C, strain YPT6, hits give low values 1.05 | locus YLR268W, strain sec22, hits give low values 1.02 | locus YLR371W, strain rom2, hits give low values 0.994 | locus YLR418C, strain cdc73, hits give low values 0.975 | locus YML016C, strain PPZ1, hits give low values 1.02 | locus YML032C, strain rad52, hits give low values 1 | locus YML124C, strain tub3, hits give low values 0.986 | locus YMR078C, strain ctf18, hits give low values 0.981 | locus YMR223W, strain ubp8, hits give low values 0.975 | locus YMR307W, strain GAS1, hits give low values 1.08 | locus YNL067W, strain RPL9B, hits give low values 0.986 | locus YNL153C, strain GIM3, hits give low values 0.991 | locus YNL233W, strain BNI4, hits give low values 0.987 | locus YNL250W, strain rad50, hits give low values 0.985 | locus YNL271C, strain bni1, hits give low values 0.994 | locus YNL298W, strain CLA4, hits give low values 0.983 | locus YNL307C, strain MCK1, hits give low values 0.986 | locus YNR052C, strain pop2, hits give low values 0.98 | locus YOL012C, strain htz1 1.29 | locus YOL147C, strain pex11, hits give low values 0.986 | locus YOR061W, strain CKA2, hits give low values 1.04 | locus YOR069W, strain VPS5, hits give low values 1 | locus YOR136W, strain idh2, hits give low values 0.98 | locus YOR144C, strain elg1, hits give low values 0.989 | locus YOR184W, strain ser1, hits give low values 1.03 | locus YOR316C, strain cot1, hits give low values 0.987 | locus YPL241C, strain CIN2, hits give low values 1.01 | locus YPR119W, strain clb2, hits give low values 0.983 | locus YPR141C, strain kar3, hits give low values 0.994 | locus YPR163C, strain tif3, hits give low values 0.989 | locus YPR167C, strain met16, hits give low values 0.978 | strain wtn01, hits give low values 1.01
